Source: PubChem
This is a sample that favours compounds with a hit; in the whole collection about 18% have one here.
IL1B secr inh = blocks inflammasome-driven IL-1 beta release | THP-1 LPS/ATP IL-1B secretion, AlphaLISA, 16 h; stronger effect = lower value | activity change, % at 57.5 µM | actives 4.7% (n = 360,000) | AID 743279; in the data active = activity change below about -50%; inconclusive = mostly about -30% to -49%
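Secreted IL-1B measured by AlphaLISA bead assay after 16 h compound exposure of THP-1 cells; compounds (final up to 57.5 uM) added 1 h before LPS (250 ng/mL) and ATP (1.25 mM) stimulation; lower signal means less secretion.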
TDP1 block = blocks human tyrosyl-DNA phosphodiesterase 1; Q9NUW8; recombinant TDP1, AlphaScreen DNA substrate cleavage; Potency, µM (titrated, usually from 130 µM), for inactives: at the highest dose activity change, negative = inhibition, most hits filed as inhibitors; actives 0.28% (n = 350,000); AID 485290; also: potency is read from the fitted curve at half-maximal effect; nearly all actives have a fitted effect of over 40% in size
Target sequence (Q9NUW8 whole entry, looked up): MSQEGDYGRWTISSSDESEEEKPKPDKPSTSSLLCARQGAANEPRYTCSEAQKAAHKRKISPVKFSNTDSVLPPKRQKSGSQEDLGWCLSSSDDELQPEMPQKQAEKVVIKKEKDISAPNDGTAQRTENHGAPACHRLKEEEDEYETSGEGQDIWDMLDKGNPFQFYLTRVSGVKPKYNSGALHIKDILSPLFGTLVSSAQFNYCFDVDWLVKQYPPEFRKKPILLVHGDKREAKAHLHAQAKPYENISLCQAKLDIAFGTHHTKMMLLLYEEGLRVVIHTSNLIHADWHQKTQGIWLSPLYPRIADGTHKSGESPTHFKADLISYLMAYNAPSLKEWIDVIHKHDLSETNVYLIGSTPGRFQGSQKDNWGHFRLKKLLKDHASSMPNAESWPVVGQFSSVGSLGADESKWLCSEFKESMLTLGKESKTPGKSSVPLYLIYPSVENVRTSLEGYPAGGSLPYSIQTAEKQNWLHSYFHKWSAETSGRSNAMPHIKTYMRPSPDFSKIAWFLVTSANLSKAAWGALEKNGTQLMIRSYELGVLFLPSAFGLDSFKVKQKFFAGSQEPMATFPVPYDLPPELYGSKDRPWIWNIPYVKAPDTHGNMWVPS
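AlphaScreen read-out: signal falls as enzyme removes the 3' tyrosine-FITC from a 5'-biotinylated DNA oligo (15 nM, 5 min, RT). Enzyme was E. coli-made recombinant Tdp1 at 1 nM, exposed to compound for 15 min beforehand; beads 10 ug/ml, 10 min.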
DT40 TDP1 no CPT = qHTS for Inhibitors of human tyrosyl-DNA phosphodiesterase 1 (TDP1): qHTS in cells in absence of CPT; DT40 Tdp1-/- hTDP1 cells, no CPT, ATP luminescence, 48 h; Potency, µM (series often up to 46.2 µM), for the others: at the highest dose activity change, negative = growth inhibition, most hits filed as inhibitors; actives 15% (n = 420,000); also: potency is read from the fitted curve at half-maximal effect; nearly all actives have a fitted effect of over 55% in size
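Growth kinetics read by CellTiter-Glo luminescence after ≥48 hr at 37 °C. Cells: DT40 Tdp1-/- stably carrying human TDP1, 400 per well, compound exposure in the absence of CPT (DMSO vehicle).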
Six1-Eya2 blk = Six1/Eya2 interaction inhibition; Q15475+O00167; AlphaScreen GST-Six1/His-Eya2 binding, biochemical; stronger effect = lower value; activity change, % (no concentration beside the values); actives 0.56% (n = 360,000); AID 651725; in the data active = activity change below about -65%; inconclusive = mostly about -30% to -63%
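Compounds are tested against tagged Six1 and Eya2 proteins bridged by glutathione donor and nickel acceptor beads; after a one-hour incubation at 37 °C without light, AlphaScreen emission is recorded.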
CtBP-E1A blk = inhibitors of CtBP/E1A interaction | AlphaScreen GST-E1A/His-CtBP binding, 1536-well; stronger effect = lower value | activity change, % (test concentration not listed) | actives 0.49% (n = 340,000) | AID 651724; in the data active = activity change below about -65%; inconclusive = mostly about -30% to -63%
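Steps: dispense buffer (Tris pH 8.0, NaCl 300 mM, TCEP 1 mM, BSA, Tween 20); add 5X protein mix (GST-E1A, His-CtBP, 125 nM each); pin 23 nL compound; 2 h at 37 °C, dark; add 5X beads (50 ug/mL); 1 h; read.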
DT40 TDP1 CPT = growth inhibition of DT40 Tdp1-/-;hTDP1 cells with camptothecin (screen for TDP1 inhibitors). chicken DT40 Tdp1-/-;hTDP1 cells + 20 nM CPT, ATP luminescence, 48 h. Potency, µM (titrated, usually from 46.2 µM), inactives show top-dose activity change, negative = growth inhibition, actives largely listed as inhibitors. actives 12% (n = 420,000); also: potency is read from the fitted curve at half-maximal effect; nearly all actives have a fitted effect of over 55% in size
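Chicken DT40 Tdp1-/- cells stably complemented with human TDP1 were seeded at 400 cells/well in medium containing 20 nM camptothecin, exposed to pin-transferred compounds, and grown at 37 °C for at least 48 hr. Viability was read as ATP luminescence.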
* marks the source's active call; other numbers are inactive results; ? = inconclusive; . = no result shown; ! = a repeat was not active; [ ] = dose if it differs, or a comment. Unless noted, calls follow the shape of the dose curve; as a rule, active = well fitted curve in the direction sought with a large enough effect; inconclusive = small, poorly fitted or top-dose-only effect, or another doubt; inactive = no such curve, though single readings can be large; an effect the other way counts as inactive or inconclusive. % is scaled to controls: 0 for no effect and ±100 for the full control effect.

SMILES	IL1B secr inh	TDP1 block	DT40 TDP1 no CPT	Six1-Eya2 blk	CtBP-E1A blk	DT40 TDP1 CPT
CCN1CCCC1CN(Cc1cc2ccc(C)cc2[nH]c1=O)C(=S)Nc1ccccc1OC (configuration not stated)	-12.1	7.9%	20.6µM*	-13.5	-11.6	?
COc1ccc(C(=O)C2CCCN(C(=O)c3ccc4nccnc4c3)C2)c(C)c1 (configuration not stated)	0.0	7.8%	?	-7.6	-0.1	?
CCOc1ccccc1C(=O)NCCCCNC(=O)c1ccccc1OCC	4.9	.	?	17.6	-2.2	?
CCn1c(/C=C/c2c(C)n(CC)c3ccccc23)nc2ccccc2c1=O	28.6	2.7%	?	1.5	1.0	?
C=C1CC2(CC(c3ccccc3)OC(c3ccccc3)C2)OC1=O (configuration not stated)	-115.1*	.	2.59µM*	2.4	1.9	1.84µM*
COc1ccccc1N1CCN(C(=O)c2ccc(CN3CCc4ccccc4C3)cc2)CC1	-14.1	2.8%	?	-7.5	-0.6	16.4µM*
O=C(CSc1nccn1C1CCCC1)Nc1ccc(C(F)(F)F)cc1	.	1.5%	?	.	.	?
COc1cccc(C(CNc2ccc(S(=O)(=O)N3CCN(C)CC3)cc2[N+](=O)[O-])N(C)C)c1 (configuration not stated)	-16.4	11.9%	?	-5.8	1.6	23.1µM*
C/C=C(\C)C(=O)Nc1cccc(C2=NOC3(C2)C[C@H](C(N)=O)N(C(=O)CC#N)C3)c1 (some centres not stated)	19.0	1.2%	-1.6%	6.6	.	-0.1%
Cn1nnnc1Sc1ncnc2scc(-c3ccc(F)cc3)c12	-67.6*	9.8%	6.51µM*	-2.7	-4.7	16.4µM*
CCOC(=O)c1c(C)nc2sc(C(=O)Nc3ccccc3)c(N)c2c1-c1ccc(OC)cc1	-5.1	-7.4%	14.6µM*	22.1	28.3	?
CC[C@]12CCCN3CCc4c(n(c5ccccc45)[C@@](O)(C(=O)OC)C1)[C@@H]32	-4.7	.	-24.1%	5.6	1.8	-8.6%
COc1cccc(/C=C/c2nc(C#N)c(N3CCC(C(N)=O)CC3)o2)c1	.	7.0%	-29.9%	.	.	-24.8%
COc1ccc(-c2ccc3c(N)c(C(=O)c4ccc(OC)c(OC)c4)sc3n2)cc1	1.7	-2.0%	9.2µM*	28.0	4.8	9.2µM*!
COc1ccc(-c2noc(C3CCCN(C(=O)c4cccc(C)c4)C3)n2)cc1 (configuration not stated)	?	.	16.4µM*	3.0	3.1	16.4µM*
CC1(C(=O)Nc2cccc(OC(F)(F)F)c2)Cc2c(-c3cccc(C(N)=O)c3)ccnc2O1 (configuration not stated)	16.6	.	20.6µM*	0.3	0.2	?
COc1ccc(OC)c(C(=O)COC(=O)COc2ccccc2)c1	?	1.0%	5.8µM*	35.0	10.1	14.6µM*
CC[C@@H]1OC(=O)[C@H](C)[C@H](O[C@@H]2C[C@](C)(OC)[C@H](O)[C@H](C)O2)[C@H](C)[C@H](O[C@@H]2O[C@@H](C)C[C@@H](N(C)C)[C@@H]2O)[C@](C)(O)C[C@H](C)[C@@H]2N[C@H](COCCOC)O[C@H]([C@@H]2C)[C@]1(C)O	.	8.3%[56.1 µM]	.	.	.	.
O=C1CN(c2ccc(Cl)cc2)C2(CCCCC2)S1	2.8	-1.1%	?	-0.7	-0.6	29.1µM*
Cn1nnnc1SCCNCc1ccc(OCc2ccccc2Cl)cc1	.	5.8%	?	.	.	?
O=C(NN1C(=O)/C(=C/C=C/c2ccco2)SC1=S)c1ccncc1	-10.1	.	-3.9%	?	-24.8	-19.6%
CCc1c(C)nc(SCC(=O)NNC(=O)c2ccco2)[nH]c1=O	3.8	3.6%	-2.3%	1.7	.	18.5%
CCOc1ccc(C(=O)CN2C(=O)NC3(CCCCCC3)C2=O)cc1	-9.5	4.4%	?	7.4	-15.0	?
COc1ccc(CN(CCC(C)C)S(=O)(=O)c2ccccc2Br)c(OC)c1	-11.3	-10.3%[56.1 µM]	?	12.5	19.6	?
COc1ccc(-c2ccc(C3C(C#N)=C(N)Oc4n[nH]c(C)c43)o2)cc1 (configuration not stated)	-3.3	5.9%	20.6µM*	?	-66.9*	20.6µM*
CS/C(=C\[N+](=O)[O-])Nc1ccc(F)cc1	0.0	1.0%	-13.1%	17.0	0.0	-24.8%
COc1ccc(OC)c(NC(=O)Cn2c(=O)oc3cc(S(=O)(=O)NCc4ccccc4)ccc32)c1	.	5.7%	14.6µM*	.	.	?
COc1cc2oc(=O)cc(CN3CCN(c4ccccc4F)CC3)c2cc1Cl	13.6	.	?	10.9	-24.4	?
